# Measurements: publication PMC5540273 (PLoS ONE, 2017)
# Like-named read-outs stand apart in the source and are kept apart here.
# Tests used:
# DYRK1B = details: n = 1
# DYRK2 = details: concentration: 1 μM,replicates: in singlicate; n = 1
# EGFR = details: concentration: 1 μM,replicates: in singlicate; n = 1
# EIF2AK1 = details: concentration: 1 μM,replicates: in singlicate; n = 1
# EPHA1 = details: concentration: 1 μM,replicates: in singlicate; n = 1
# EPHA2 = details: concentration: 1 μM,replicates: in singlicate; n = 1
# EPHA3 = details: concentration: 1 μM,replicates: in singlicate; n = 1
# EPHA4 = details: concentration: 1 μM,replicates: in singlicate; n = 1
# EPHA5 = details: concentration: 1 μM,replicates: in singlicate; n = 1
# EPHA6 = details: n = 1
# [1] = concentration: 1 μM,replicates: in singlicate
# 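Also: KINOMEscan kinase panel screen.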
SMILES,%Inh (DYRK1B; [1]),%Inh (DYRK2),%Inh (EGFR),%Inh (EIF2AK1),%Inh (EPHA1),%Inh (EPHA2),%Inh (EPHA3),%Inh (EPHA4),%Inh (EPHA5),%Inh (EPHA6; [1]),%Inh (DYRK1B; 1 µM),%Inh (EPHA6; 1 µM)
CC(=O)c1c(-c2ccncc2)[nH]c(-c2ccncc2)c1C [GW493036],100%,92.3%,37%,17%,19%,6%,0%,0%,0%,0%,,
Cl.Cl.NC[C@H](CC1CCCCC1)NC(=O)c1ccc(-c2ccnc3[nH]ccc23)s1 [GSK1581428],27%,80%,28%,0%,7%,0%,17%,5%,0%,27%,,
CCn1c(-c2nonc2N)nc2cncc(CNC3CCNCC3)c21.Cl [SB-747651],12%,25%,35%,2%,6%,0%,0%,9%,0%,3%,,
Cn1ccc2ncnc(Oc3ccc(NC(=O)Nc4cc(C(C)(C)C)on4)c(Cl)c3)c21,39%,23%,50%,3%,71%,85%,93.4%,68%,58%,99.6%,,
Cl.c1ccc(Oc2ccc(Nc3ccnc4cc(-c5ccc(CN6CCNCC6)o5)ccc34)cc2)nc1 [GW567142],0%,33%,97.7%,0%,77%,0%,16%,0%,0%,0%,,
O=C(Nc1cccc(Oc2ccc3nccn3n2)c1)Nc1cccc(C(F)(F)F)c1,26%,8%,23%,0%,21%,75%,8%,51%,11%,15%,,
CCNCC(Cc1ccccc1)NC(=O)c1cc(Br)c(-c2ccnc3[nH]ccc23)s1.Cl.Cl (centres unmarked) [GSK1383280],53%,31%,28%,0%,25%,24%,45%,0%,0%,7%,,
COc1cccc(OC)c1C(=O)Nc1cccc(-c2nn3ccccc3c2-c2ccnc(Nc3cccc(F)c3)n2)c1 [GSK361065],,0%,91.7%,0%,4%,11%,0%,0%,11%,,24%,11%
